# An excerpt weighted towards active compounds, which were near 4.3% of everything screened.
# SW480 rerep: induces DNA re-replication in SW480 colon adenocarcinoma cells; 340,000 tested, 1.8% active; SW480 DNA re-replication, Hoechst DNA content imaging, 48 h; Potency, µM (titrated, usually from 46.1 µM), usual class: activators; note: nearly all actives have a fitted effect of over 55% in size
#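 250 cells/well; 23 nL cpd via pin tool; 48 hr, 37 C, 5% CO2; Hoechst 40 min; imager read of total nuclear intensity, ex 405/em 500-530 nm.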
# uPA surface inh: cell surface uPA generation inhibition | cell surface uPA generation assay, qHTS | Potency, µM (top dose mostly 38.3 µM), usual class: inhibitors | 330,000 tested, 0.31% active | AID 540303; active = well fitted inhibition curve with a large enough effect; inconclusive = small, poorly fitted or top-dose-only effect; inactive = no such curve, though single readings can be large or run the other way; tested in mouse RAW 264.7 cells; note: nearly all actives have a fitted effect of over 55% in size
# MCF10A rerep: induces DNA re-replication in MCF 10a normal breast cells; AID 624296; 350,000 tested, 2.9% active; MCF 10A DNA re-replication, Hoechst nuclear intensity, 48 h; Potency, µM (highest dose often 46.1 µM), actives largely listed as activators; note: nearly all actives have a fitted effect of over 50% in size
# Giardia kill: kills Giardia lamblia. Giardia lamblia trophozoite viability. activity change, % at 7.66 µM, hits read low. 340,000 tested, 0.15% active. AID 540267; in the data active = activity change below about -80%; inconclusive = between about -30% and that limit;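 note: parasites exposed to compound for two days anaerobically before the ATP read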
#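 Luminescent ATP signal served as the viability read-out, measured 15-30 min after adding ATP detection reagent to trophozoites that had been incubated with compounds for 48 hrs at 37 deg C anaerobically at 100 cells/well.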
# Numbers stand for hits; – = inactive; ? = inconclusive; · = no result given; [ ] = remark or other dose. Unless noted, calls come from the whole dose curve; as a rule, active = well fitted activation curve with a large enough effect; inconclusive = small, poorly fitted or top-dose-only effect; inactive = no such curve, though single readings can be large or run the other way.
SMILES,SW480 rerep,uPA surface inh,MCF10A rerep,Giardia kill
O=C(CSc1nc2ccccc2s1)N1N=C(c2cccs2)CC1c1ccc(F)cc1 (centres undefined),–,–,16µM,–
CCN(CC)S(=O)(=O)c1ccc(Cl)c(C(=O)NNC(=O)c2csc(N3CCOCC3)n2)c1,–,–,–,–
CCN1CCN(Cc2ccc(NC(=O)c3ccc(C)c(NC(=O)c4cc(-c5ccc(Br)cc5)n[nH]4)c3)cc2C(F)(F)F)CC1,–,12.6µM,?,–
Cc1cccc(NC(=O)CSc2nc(C)c(CC(=O)c3ccc(Br)cc3)c(C)c2C#N)c1C,–,–,1µM,–
CC1(c2ccc(OCC#N)cc2)C=C(c2ccc(OCC#N)cc2)n2nc(C(F)(F)F)nc2N1 (centres undefined),?,–,18.4µM,–
COCCS(=O)(=O)N(Cc1ccccc1)[C@H](C(=O)OC)C(C)C,–,–,–,–
CN(C)CC1CCC/C(=C\c2ccc(OC(=O)/C=C/c3ccc(Cl)c(Cl)c3)cc2)C1=O (centres undefined),–,–,–,–
CC1CCN(C(=O)CNC(=O)CNC(=O)Cc2ccccc2)CC1,–,–,–,–
CCNc1nc(NCC)nc(N/N=C/c2ccc([N+](=O)[O-])o2)n1,?,–,–,-82
COC(=O)c1ccc(NC(=O)CSC2=NCCN2)cc1,?,–,15µM,–
CCOc1ccccc1C1C(C#N)=C(N)Oc2cc(N)ccc21 (centres undefined),?,·,23.1µM,–
CN(Cc1ccccc1)C(=O)C1CCN(S(=O)(=O)c2ccc3nc4c(c(C(=O)O)c3c2)CCCC4)CC1,–,–,–,–
CS(=O)(=O)Nc1ccc(C(=O)Nc2ccc3ccccc3c2)cc1,–,–,–,–
Cc1ccc(NC(=O)NCC2CC2(Cl)Cl)cc1 (centres undefined),–,–,–,–
O=S(=O)(c1ccccc1Cl)N1CCC(Cc2ccccc2)CC1,–,–,–,–
CCc1oc2ccccc2c1C(=O)CCN1CCCCC1,–,–,9.2µM,–
O=C(Cn1cc(COc2ccc(Br)cc2[N+](=O)[O-])nn1)c1ccc(O)cc1,9.2µM,–,–,–
Cc1cccc(-c2nc(=S)c3c(n2Cc2ccco2)CCCC3)c1,?,–,–,–
O=C(COC(=O)c1cc[n+]([O-])cc1)Nc1ccc(Cl)cc1Cl,–,–,–,–
CN1CCN(C(c2ccc(Cl)cc2)c2cc(Cl)c3cccnc3c2O)CC1 (centres undefined),–,–,?,–
S=C(NCc1cccs1)Nc1cccc(Cl)c1,?,·,–,–
c1ccc(CN2CCN(C(c3ccccc3)c3ccccc3)CC2)cc1,–,–,21µM,–
N#C/C(=C\c1ccc(O)c(O)c1)C(=O)N1CCc2ccccc21,?,3.55µM,–,–
Cc1ccc(-n2c(-c3ccco3)nc3nc4ccccc4nc32)cc1,1µM,–,?,–
CCOC(=O)c1sc2ccc(S(=O)(=O)N3CCCCC3)cc2c1N,25.9µM,·,?,–
SMILES,SW480 rerep,uPA surface inh,MCF10A rerep,Giardia kill
COc1cc(/C=C2\SC(=O)N(CC(=O)Nc3cccc(C)c3)C2=O)ccc1OC(C)C(=O)O (centres undefined),–,–,–,–
Nc1cccc2c1C(=O)N(CCOc1ccc(F)cc1)C2=O,18µM,–,16µM,–
CN(C)c1ccc(C=NNC(=O)c2cccc3ccccc23)c(Cl)c1,18µM,–,–,–
CCN(CC)S(=O)(=O)c1cc(NC(=O)C(C)N2CCN(Cc3ccc4c(c3)OCO4)CC2)ccc1C (centres undefined),15µM,–,?,–
O=C(/C=C/c1cn(CC(O)CN2CCCCCC2)c2ccccc12)c1cccs1 (centres undefined),18µM,–,15µM,–
Cc1ccc(/C=C/C(=O)N2CC(C)CC(C)C2)o1 (centres undefined),16µM,–,23µM,–
CCN1CCN(C(=O)c2cnn3c(C(F)F)cc(-c4ccc(C)cc4)nc23)CC1,–,–,–,–
c1ccc2c(c1)nc(N1CCOCC1)c1c3ccccc3[nH]c21,?,·,3.7µM,–
CCN(CC(=O)Nc1ccccc1SC)Cc1nc2ccccc2c(=O)[nH]1,?,–,–,–
Cc1ccc(N(C(C)C(=O)N2CCOCC2)S(C)(=O)=O)cc1C (centres undefined),23µM,–,–,–
[O-]/[N+](=C\c1ccccc1)[C@@H]1CCCC[C@@H]1/[N+]([O-])=C/c1ccccc1,–,–,–,–
CC#CCN1c2ccccc2[C@]23C[C@@H](C(=O)OC)N(C(=O)c4cc(C)oc4C)C2=NC(C(=O)OC)=C(C(=O)OC)[C@H]13,–[9.22 µM],?,–,–
CCN1CCN(Cc2ccc(NC(=O)c3cc(NC(=O)c4nccnc4N)cc(OC)c3)cc2C(F)(F)F)CC1,–[9.22 µM],–,?,–
O=C(c1ccc(Cl)c(Cl)c1)N1CCC(=O)N(C(COCc2cccc(Cl)c2)Cc2ccccc2)CC1 (centres undefined),?,?,23µM,–
O=C(N/N=C/c1cccs1)c1cc(-c2cccc3ccccc23)n[nH]1,?,?,23µM,–
COC(=O)[C@@]1(Cc2ccc(F)cc2)[C@H]2c3cc(C(=O)N(C)C)n(Cc4ccccc4)c3C[C@H]2CN1C(=O)c1ccccc1,?,–,?,–
CNC(=S)N/N=C/c1cc(Br)cc(Br)c1O,·,–,7.3µM,–
CCOCCn1c(=NC(=O)CSCC(=O)Nc2cc(C)on2)sc2cc(OC)ccc21,–,–,–,–
CCN(CC)S(=O)(=O)c1ccc(N2C(=O)CC2(/C=C/c2ccccc2)C(=O)NC2CCCC2)cc1 (centres undefined),?,–,?,–
CCCCN=C1SC(C(=O)Nc2sc3c(c2C(=O)OC)CCC3)C(N)=C1C(=O)N1CCOCC1 (centres undefined),–,–,21µM,–
O=C(N/N=C/c1ccco1)C1CCCC1,–,–,–,–
CCOC(=O)[C@@H]1[C@H]2COc3ccccc3[C@H]2N2C(=O)N(c3cccc(Cl)c3)C(=O)[C@]12C,–,–,–,–
Cc1nc(Sc2nnnn2C)c2c3c(sc2n1)CCC3,5.8µM,–,1.5µM,–
Cc1ccccc1/C=C\c1nc2ccccc2c(=O)[nH]1,?,–,?,–
CC(C)(C)C(=O)Nc1ccccc1N1CCN(c2ccc(F)cc2)CC1,–,–,21µM,–
SMILES,SW480 rerep,uPA surface inh,MCF10A rerep,Giardia kill
CC(C)=CCC/C(C)=C/COc1c2ccoc2cc2oc(=O)ccc12,·,·,·,–
COc1ccc(C(=O)c2sc(Nc3cccc(OC)c3)c(C(=O)Nc3cccc(C)c3C)c2N)cc1,?,–,1.5µM,–
CC(C)=C1C(=O)NN(c2ccc(F)c(Cl)c2)C1=O,–,–,?,–
O=C(O)c1ccccc1C(=O)Nc1ccccc1,–,·,–,–
O=S(=O)(Nc1cccnc1)c1cccc(C(F)(F)F)c1,–,–,–,–
O=C(Cc1ccccc1Nc1c(Cl)cccc1Cl)OCO/N=[N+](\[O-])N1CCCC1,·,·,·,–
O=C(NNc1c(Cl)cccc1Cl)c1sc2ccccc2c1Cl,·,·,·,–
COc1ccc(NC(=O)C2CCCN(S(=O)(=O)c3c(C)n[nH]c3C)C2)cc1OC (centres undefined),–,–,2.1µM,–
CCC(C(=O)Nc1nccs1)c1ccccc1 (centres undefined),–,–,–,–
N#Cc1c(NC(=O)C2CC(c3ccccc3Cl)=NO2)sc2c1CCC2 (centres undefined),–,–,21µM,–
Cc1nc(Nc2nc(CSc3nc4ccccc4[nH]3)cc(=O)[nH]2)nc2ccccc12,?,?,12µM,–
O=S(=O)(NCC(O)c1ccccc1)c1ccc(-c2ccccn2)s1 (centres undefined),23.1µM,–,?,–
COc1cc(/C=C2\CCC/C(=C\c3ccc(O)c(OC)c3)C2=O)ccc1O,?,–,4.11µM,–
CC(Sc1nc(-c2ccc(F)cc2)cs1)C(=O)N1c2ccccc2CC1C (centres undefined),?,–,21µM,–
COc1ccccc1/C=N/Nc1cc(C)nc2ccc(C)cc12,–,–,–,–
COc1ccc(/C=C2\SC(=O)N(CC(=O)NCCCn3ccnc3)C2=O)cc1,–,–,?,–
